Measured values taken from PubChem BioAssay AID1628 (Sanford-Burnham Center for Chemical Genomics, 2009).
The campaign covered roughly 190,000 compounds. About 930 (0.49%) were called active.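 The calls were made as follows: active = z-score of insulin promoter reporter brightness in nuclei below -3 at 5 µM, with at least 500 cells counted; inconclusive = wells with under 500 cells, flagged as toxic or sparse; inactive = the rest.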 Some of the results follow. Potency and affinity values are given separately.

Test: insulin promoter down-regulators in MIN6 cells, imaging, high-content screening, mouse beta cells (AID 1628)
Conditions: MIN6 insulin promoter GFP reporter, at 5 µM, stronger effect = lower value

z-score, inactive:
CN(CCCNC(=O)CN1C(=O)CC(C)(C)S(=O)(=O)c2ccccc21)C1CCCCC1 3.03
CC(=O)c1ccc2cccc3c2c1N=CN3C 3.38
Cn1c(=O)c(Nc2ccc(Cl)cc2)c2c3c(cccc31)C(=O)c1ccccc1-2 15.1
CCCCN1C(=O)C2(NNc3ccccc3O2)c2ccccc21 (centres undefined) 4.38
CCCc1cc(=O)[nH]c(SCC(=O)NCCCC(=O)OCC)n1 3.15
Cc1cc(C)nc(NS(=O)(=O)c2ccc(NC(=O)c3ccc4c(c3)OCO4)cc2)n1 -0.38
Cc1ccc(CNc2ccc3c(c2)OCO3)cc1 5.54
CCCCN1C(=O)/C(=C/C=C2\Oc3ccccc3N2CC)SC1=S 16.7
Nc1c(C(=O)Nc2nccs2)sc2nc(-c3cccs3)cc(C(F)(F)F)c12 5.95
O=C(c1ccccn1)N1CCN(S(=O)(=O)c2ccc3ccccc3c2)CC1 3.58
CCOC(=O)CN1C(=O)S/C(=C/c2ccc(N3CCCCC3)o2)C1=O 5.8
CCOC(=O)CC1C(=O)NCCN1S(=O)(=O)c1ccc(Cl)cc1Cl (centres undefined) 3.29
CCCCCCN1C=CC(=C/C=C(\C#N)C(=O)OCC)C=C1 16.6
O=C(Nc1cccnc1)c1ccc(S(=O)(=O)c2ccc(Cl)cc2)cc1 1.01
COc1ccc(-n2c(SCC(N)=O)nnc2-c2cccnc2)cc1 0.75
COCCN(CCOC)Cc1c(C)[nH]c2c(C)c(C)ccc2c1=O 0.72
Cc1ccc(S(=O)(=O)/N=c2\ccc(Cl)cn2C(F)F)cc1 2.64
O=[N+]([O-])c1ccc(N/N=C/c2c[nH]c3ccccc23)cc1 3.11
COC(=O)Cc1c(C)nc2nc(NCc3ccccc3OC)[nH]n2c1=O 4.27
NC(=O)c1cc2ccc(O)cc2oc1=NCc1ccccc1 6.96
O=C(NC1=NCCS1)C1Cc2ccccc2CN1C(=O)c1ccccc1 (centres undefined) 3.06
CC1(C)c2ccccc2N2CC(=O)NC21/C=C/c1ccco1 (centres undefined) 3.29
COCCn1cc(C(=O)NCc2ccco2)c2c3ccccc3n(C)c2c1=O 2.09
CCN(CC)c1ccc2cc(-c3nc(-c4ccc(OC)cc4)cs3)c(=O)oc2c1 17
C=CCN1C(=O)/C(=C/C=C2/N(CC)c3ccc(S(=O)(=O)N(C)C)cc3N2CC)SC1=S 17.1
COc1cc(OC)c(-c2c3cc(O)c(=O)cc-3oc3cc(O)c(O)cc23)cc1OC 11.4
O=C(NCc1cn2ccccc2n1)c1ccco1 3.67
CCN(CC)c1ccc(/C=C(/C#N)c2nc3ccc(C)cc3[nH]2)c(OC(C)C)c1 10.8
Cc1cc(-c2nc3ncccc3o2)ccc1N 1.34
CCC(=O)NC(Nc1ncc(C)s1)(C(=O)OC)C(F)(F)F (centres undefined) 0.55
CC(=O)c1c(C)[nH]c(-c2ccccc2)nc1=S 5.61
CCCc1n[nH]c2c1C(=O)C(C(=O)OC)C(C)(C)C2 (centres undefined) 3.65
Cc1cc(C)nc(N2CCC(C(=O)Nc3ccc4c(c3)OCCO4)CC2)n1 3.37
O=C(Cn1ncn2c(cc3ccccc32)c1=O)NCc1ccco1 3.78
CCOC(=O)CSc1nc2cc3c(cc2cc1CC)OCCO3 0.81
Cc1onc(-c2c(Cl)cccc2Cl)c1C(=O)NCc1ccco1 -0.41
CC(=O)Nc1ccc(N2CCc3c(C)c(C#N)c4nc5ccccc5n4c32)cc1 3.8
CN1CC=C2C(C#N)=C(N)C(C#N)(C#N)C(c3ccsc3)C2C1 (centres undefined) 4.07
COc1ccc(CCNC(=O)c2cnc3scc(C)n3c2=O)cc1OC 0.78
Cn1cc(/C=C2\SC(=S)N(NC(=O)c3ccccc3)C2=O)c2ccccc21 6.71
CCOc1cc2[nH]c(=S)n(CCCN(CC)CC)c(=O)c2cc1OCC 0.51

z-score, active:
Clc1ccc(C[n+]2cc(-c3ccccc3)n3c2CCCCC3)c(Cl)c1 -5.27
CCOc1ccc(C2C(C#N)=C(N)SC(N)=C2C#N)c(OCC)c1 -3.06
CN1/C(=C\C(=O)C[n+]2ccc3ccccc3c2)C(C)(C)c2ccccc21 -4.73
CC(C)(C)c1ccc(C(=O)c2c[nH]c(C(=O)NCC3CCCO3)c2)cc1 (centres undefined) -4.57
CC1CCN(S(=O)(=O)c2ccc(NC(=O)N3c4ccccc4Sc4ccccc43)cc2)CC1 -3.77
CCn1c(CN2CCCCCC2=O)nnc1SCc1cnc(-c2ccccc2)s1 -3.13
COCCn1c(C)cc(C(=O)CSc2ncnc3sc4c(c23)CCC4)c1C -8.03
Cc1cc2oc(=O)cc(CN3CCN(S(=O)(=O)c4ccc5c(c4)OCCO5)CC3)c2cc1C -4.33
Cc1ccccc1NC(=O)c1cc(C(=O)c2cc(Cl)ccc2O)cn(-c2ccccc2C)c1=O -3.14
COc1ccc(Nc2ncnc3c2cnn3Cc2ccccc2)cc1OC -4.71
Cc1sc2ncnc(Sc3ccccc3C(=O)Nc3ccc(Br)cc3)c2c1C -5.49
C=CCN1C(=O)C(O)(CC(=O)c2ccc(OC)cc2OC)c2cc(Br)ccc21 (centres undefined) -4.05
S=C(N/N=C/c1cccs1)NC1CC2CCC1C2 (centres undefined) -3.1
FC(F)C(F)(F)C1=CC(c2ccccc2)=NCCN1 -3.16
CC(=O)c1c(C)[nH]c(C(=O)OCC(=O)Nc2ccc(Cl)cc2[N+](=O)[O-])c1C -3.98
CCCS(=O)(=O)N1CCN(Cc2ccccc2[N+](=O)[O-])CC1 -3.06
CCCCn1nc2cc(C(=O)N(CC)c3ccc(OC)cc3)ccc2c1OCC -3.8
CCOC(=O)c1sc(-c2ccccc2)cc1NC(=O)CSc1nnnn1C -3.34
